# Experimental data reported in PubChem BioAssay (NCATS).
# A number with no mark means an inactive call. Inconclusive results are not listed. Where a call stands in place of a potency, no number is given. Activity calls are given as the source filed them. Unless noted, calls come from the whole dose curve; as a rule, active = well fitted curve in the direction sought with a large enough effect; inconclusive = small, poorly fitted or top-dose-only effect, or another doubt; inactive = no such curve, though single readings can be large; an effect the other way counts as inactive or inconclusive.
# Assays:
# [1] = molecular target: Voltage-gated inwardly rectifying potassium channel KCNH2 (Homo sapiens) (UniProt Q12809); assay: qHTS Assay for Small Molecule Inhibitors of the Human hERG Channel Activity (AID 588834);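 note: lower thallium flux fluorescence means stronger hERG block; nearly all actives have a fitted effect of over 50% in size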; note: potency is the fitted concentration of half-maximal effect
# Method in brief: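 Kinetic FDSS fluorescence; U2OS + hERG BacMam (~100 virus particles/cell); FluxOR Tl+ flux; ~10 min cpd; AC50 (Hill).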
# [2] = molecular target: Luciferin 4-monooxygenase (Photinus pyralis) (UniProt P08659); assay: Biochemical firefly luciferase enzyme assay for NPC (AID 624030);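 note: purified P. pyralis luciferase at 10 nM with luciferin and ATP substrate; nearly all actives have a fitted effect of over 70% in size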
# Method in brief: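 Direct inhibition of firefly luciferase enzyme (10 nM final, 50 mM Tris Acetate) assessed by luminescence within 5 minutes. Percent activity scaled between DMSO and PTC124 positive control, with concentration-effect curves classified by fit quality and response.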
# [3] = S16 Schwann cell viability assay (CellTiter-Glo assay) (AID 624031); note: nearly all actives have a fitted effect of over 70% in size; note: potency is the fitted concentration of half-maximal effect
# Method in brief: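 Cells were seeded at 500-750 per well in phenol red-free DMEM with 10% FBS and left overnight. Compounds or DMSO were pinned in, incubation ran 24 h at 37 °C/5% CO2, then CellTiter-Glo reagent was added and luminescence measured.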
# [4] = S16 Schwann cell PMP22 intronic element beta-lactamase assay (AID 624044; calls by dose curve; note: nearly all actives have a fitted effect of over 15% in size); settings: S16 rat Schwann cells, PMP22 element beta-lactamase FRET, 24 h; ratio activity, negative = inhibition: at 38.3 µM (top of the series) unless noted
# Method in brief: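 Rat S16 Schwann cells with beta-Lac driven by a PMP22 intronic element, compound-treated 24 h at 37 °C. LiveBLAzer FRET B/G read: 460 nm normalized to potassium clavulanate vs DMSO; 535 nm FRET as viability; concentration-effect curves classified.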
# [5] = S16 Schwann cell PMP22 intronic element firefly luciferase assay (AID 624032); note: nearly all actives have a fitted effect of over 30% in size
# Method in brief: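 Luciferase reporter of PMP22 intronic-element expression in stably transfected S16 rat Schwann cells, read by ONE-Glo luminescence after 24 h compound exposure at 37 C. Activity scaled between DMSO (0%) and positive-control PTC124; concentration-effect curves quality-classified.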
# [6] = qHTS assay for small molecule activators of the nuclear factor-kappa B (NF-kB) signaling pathway (AID 651749; active = well fitted activation curve with a large enough effect in the signal ratio; the % refers to the signal ratio); settings: NF-kB-bla ME-180 cells, beta-lactamase FRET ratio, 16 h; stronger effect = higher value
# Method in brief: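 Stably transfected ME-180 line; NF-kB response element upstream of beta-lactamase. Treatment: compound or DMSO, 16 hr. Detection: fluorescent FRET substrate.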
# [7] = qHTS assay for environmental chemicals that activate the Aryl hydrocarbon Receptor (AhR) signaling pathway (AID 651777); settings: 1A2-DRE human hepatoma cells, luciferase, 24 h; activation: stronger effect = higher value; note: nearly all actives have a fitted effect of over 15% in size
# Method in brief: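 AhR activation is scored as a rise in luciferase from a stable DRE–CYP1A2 promoter construct in human hepatoma cells. Treatment lasts 24 hr at 37 C; detection uses One-Glo after 30 min at room temperature.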
# [8] = molecular target: Peroxisome proliferator-activated receptor alpha (Homo sapiens) (UniProt Q07869); assay: qHTS assay for small molecule agonists of the peroxisome proliferator-activated receptor alpha (PPARalpha) signaling pathway (AID 651778); settings: PathHunter PPARalpha complementation, chemiluminescence, 6 h; stronger effect = higher value
# Method in brief: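 Chemiluminescence from complemented enzyme reported PPARalpha activation in cells after 6 hr of compound treatment at 37 C. The detection reagent was incubated for 60 min at room temperature, and compounds were scored as agonists.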
# [9] = qHTS assay for small molecule disruptors of the mitochondrial membrane potential - 1 hr assay (AID 651754; calls by dose curve; note: nearly all actives have a fitted effect of over 35% in size)
# Method in brief: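 Steps: seed HepG2 cells and let attach overnight; pin-transfer compound or vehicle; incubate 1 hr at 37C; add Mito-MPS dye for 30 min; read two-channel fluorescence for monomer and aggregate forms.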
# [10] = qHTS assay for small molecule disruptors of the mitochondrial membrane potential - 5 hr assay (AID 651755; calls by dose curve; note: nearly all actives have a fitted effect of over 40% in size)
# Method in brief: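 HepG2, 2,000 cells/well, overnight attach; cpd or DMSO 5 hr, 37C/5% CO2; Mito-MPS 30 min 37C; fluor 490/535 + 540/590 nm.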
# [11] = molecular target: Tumor necrosis factor (Homo sapiens) (UniProt P01375); assay: qHTS assay to identify small molecules that stimulate Tumor Necrosis Factor-alpha (TNF-alpha) secretion (AID 651757; active = well fitted curve in the direction sought with a large enough effect in the signal ratio; the % refers to the signal ratio)
# Method in brief: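 Secreted TNF-alpha from compound-treated THP-1 cells (17 hrs, 37 C) was quantified with a homogeneous time-resolved fluorescence antibody assay.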
# [12] = qHTS assay to identify small molecules that stimulate interleukin-8 (IL-8) secretion (AID 651758; active = well fitted activation curve with a large enough effect in the signal ratio; the % refers to the signal ratio)
# Method in brief: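 Secreted IL-8 measured by TR-FRET sandwich (cryptate and XL665 antibodies) from THP-1 cells exposed to compound overnight (16 hrs, 37 C).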
# [13] = molecular target: Nuclear receptor ROR-gamma (Homo sapiens) (UniProt P51449); assay: qHTS assay for small molecule antagonists of the retinoid-related orphan receptor gamma (ROR-gamma) signaling pathway (AID 651802);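 note: CHO cells with doxycycline-induced ROR-gamma expression; luciferase reporter luminescence driven by ROR response element; nearly all actives have a fitted effect of over 60% in size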
# Method in brief: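 Antagonism is scored as a fall in luminescence from a RORE-luciferase reporter in CHO cells expressing ROR under a TET-inducible promoter, measured 16hr after doxycycline induction in the presence of compound.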
# Luciferin 4-monooxygenase (Photinus pyralis), sequence (P08659 whole entry, looked up): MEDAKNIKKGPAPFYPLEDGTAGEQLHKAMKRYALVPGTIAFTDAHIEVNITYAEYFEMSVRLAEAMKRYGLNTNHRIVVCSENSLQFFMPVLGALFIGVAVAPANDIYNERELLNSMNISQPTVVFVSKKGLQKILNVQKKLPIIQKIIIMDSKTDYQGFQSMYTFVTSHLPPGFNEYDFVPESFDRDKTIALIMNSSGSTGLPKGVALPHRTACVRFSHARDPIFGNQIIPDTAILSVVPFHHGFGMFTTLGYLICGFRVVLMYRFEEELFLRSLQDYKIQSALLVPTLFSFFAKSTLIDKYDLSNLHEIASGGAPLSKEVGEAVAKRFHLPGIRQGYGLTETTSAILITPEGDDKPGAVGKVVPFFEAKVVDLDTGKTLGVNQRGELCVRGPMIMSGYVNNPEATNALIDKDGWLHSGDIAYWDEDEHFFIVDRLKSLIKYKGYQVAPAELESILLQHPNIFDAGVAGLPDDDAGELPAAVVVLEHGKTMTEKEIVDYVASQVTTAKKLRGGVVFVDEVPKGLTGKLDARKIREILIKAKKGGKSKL
# Voltage-gated inwardly rectifying potassium channel KCNH2 (Homo sapiens), sequence (Q12809 whole entry, looked up): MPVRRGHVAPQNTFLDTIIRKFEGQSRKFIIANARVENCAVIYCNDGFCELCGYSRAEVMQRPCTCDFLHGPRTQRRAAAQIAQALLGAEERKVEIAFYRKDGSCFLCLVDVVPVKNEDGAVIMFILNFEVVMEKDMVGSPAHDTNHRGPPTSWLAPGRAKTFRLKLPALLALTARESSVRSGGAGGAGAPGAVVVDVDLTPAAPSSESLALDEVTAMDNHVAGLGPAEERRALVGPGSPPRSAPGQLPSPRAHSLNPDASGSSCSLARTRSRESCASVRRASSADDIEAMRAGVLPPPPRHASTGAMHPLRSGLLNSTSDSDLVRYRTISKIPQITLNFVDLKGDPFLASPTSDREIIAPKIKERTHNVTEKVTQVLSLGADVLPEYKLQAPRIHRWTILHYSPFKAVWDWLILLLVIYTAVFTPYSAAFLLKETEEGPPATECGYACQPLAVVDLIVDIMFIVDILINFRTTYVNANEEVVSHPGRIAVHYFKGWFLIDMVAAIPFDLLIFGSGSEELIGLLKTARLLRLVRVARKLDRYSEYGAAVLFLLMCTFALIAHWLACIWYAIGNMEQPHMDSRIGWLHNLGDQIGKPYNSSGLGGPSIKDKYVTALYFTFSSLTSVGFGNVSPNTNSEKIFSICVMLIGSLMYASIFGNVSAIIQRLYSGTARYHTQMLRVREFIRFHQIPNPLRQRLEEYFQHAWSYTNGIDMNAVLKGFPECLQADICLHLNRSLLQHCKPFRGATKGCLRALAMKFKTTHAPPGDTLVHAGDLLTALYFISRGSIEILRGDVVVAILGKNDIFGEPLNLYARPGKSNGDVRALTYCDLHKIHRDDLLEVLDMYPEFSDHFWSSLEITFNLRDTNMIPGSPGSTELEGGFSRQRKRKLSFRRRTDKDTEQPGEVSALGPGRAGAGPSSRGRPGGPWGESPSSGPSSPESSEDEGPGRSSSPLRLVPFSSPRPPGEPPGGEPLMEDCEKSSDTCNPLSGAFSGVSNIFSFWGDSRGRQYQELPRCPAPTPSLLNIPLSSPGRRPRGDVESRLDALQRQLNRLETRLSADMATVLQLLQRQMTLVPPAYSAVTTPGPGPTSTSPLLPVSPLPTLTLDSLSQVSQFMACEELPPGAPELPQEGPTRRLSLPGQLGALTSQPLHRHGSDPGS
# Peroxisome proliferator-activated receptor alpha (Homo sapiens), sequence (Q07869 whole entry, looked up): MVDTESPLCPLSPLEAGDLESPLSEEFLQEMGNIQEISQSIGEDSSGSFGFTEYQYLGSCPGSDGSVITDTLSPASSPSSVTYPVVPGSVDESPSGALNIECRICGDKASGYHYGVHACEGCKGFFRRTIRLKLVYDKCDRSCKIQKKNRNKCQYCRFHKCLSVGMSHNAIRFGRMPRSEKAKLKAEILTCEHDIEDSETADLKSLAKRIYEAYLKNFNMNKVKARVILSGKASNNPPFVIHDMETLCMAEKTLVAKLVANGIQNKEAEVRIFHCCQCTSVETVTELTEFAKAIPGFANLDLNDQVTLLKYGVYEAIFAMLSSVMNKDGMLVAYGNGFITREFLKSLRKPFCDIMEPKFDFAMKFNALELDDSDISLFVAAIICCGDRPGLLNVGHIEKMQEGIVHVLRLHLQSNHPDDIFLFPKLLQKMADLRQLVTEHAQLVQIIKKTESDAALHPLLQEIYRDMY
# Tumor necrosis factor (Homo sapiens), sequence (P01375 whole entry, looked up): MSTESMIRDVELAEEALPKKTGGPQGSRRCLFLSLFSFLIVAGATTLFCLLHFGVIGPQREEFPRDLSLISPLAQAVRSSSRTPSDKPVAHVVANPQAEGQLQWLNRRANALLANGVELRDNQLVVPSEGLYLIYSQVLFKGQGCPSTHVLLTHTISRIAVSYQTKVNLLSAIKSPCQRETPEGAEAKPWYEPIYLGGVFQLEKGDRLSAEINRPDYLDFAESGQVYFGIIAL
# Nuclear receptor ROR-gamma (Homo sapiens), sequence (P51449 whole entry, looked up): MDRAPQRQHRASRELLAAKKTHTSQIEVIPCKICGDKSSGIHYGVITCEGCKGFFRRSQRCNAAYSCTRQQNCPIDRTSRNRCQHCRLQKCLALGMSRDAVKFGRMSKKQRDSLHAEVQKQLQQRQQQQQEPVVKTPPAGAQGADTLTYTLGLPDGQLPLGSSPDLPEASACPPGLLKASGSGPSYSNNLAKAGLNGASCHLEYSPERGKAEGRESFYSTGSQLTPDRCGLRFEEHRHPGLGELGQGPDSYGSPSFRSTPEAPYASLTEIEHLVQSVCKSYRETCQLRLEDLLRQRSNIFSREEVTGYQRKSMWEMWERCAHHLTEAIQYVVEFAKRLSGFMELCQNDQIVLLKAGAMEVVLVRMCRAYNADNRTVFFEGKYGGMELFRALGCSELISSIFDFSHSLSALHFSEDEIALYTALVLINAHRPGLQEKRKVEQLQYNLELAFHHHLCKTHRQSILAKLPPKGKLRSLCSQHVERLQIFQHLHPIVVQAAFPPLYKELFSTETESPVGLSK
smiles,measurement,setting,value
COc1ccc(-c2noc(CC(=O)O)c2-c2ccc(OC)cc2)cc1,Potency,[1],inactive
same,Potency,[2],inactive
same,Potency,[3],inactive
same,"ratio activity, negative = inhibition",[4],-1.01%
CCCCCCCCCC(=O)NO,Potency,[1],inactive
same,Potency,[2],inactive
same,Potency,[3],inactive
same,"ratio activity, negative = inhibition",[4],5.56%
COc1ccc2c(c1)OC(C)(C)C(c1ccccc1)C2c1ccc(OCCN2CCCC2)cc1 (stereo not drawn),Potency,[1],10 µM (active)
same,Potency,[2],inactive
same,Potency,[3],32.2 µM (active)
same,"ratio activity, negative = inhibition",[4],-10.8%
c1ccc2c(c1)OCC(CN1CCCCC1)O2 (stereo not drawn),Potency,[1],inactive
same,Potency,[2],inactive
same,Potency,[5],inactive
same,"ratio activity, negative = inhibition",[4],1.83%
CC(=O)N[C@@H]1C(O[C@H]2O[C@H](C(=O)O)C(O)[C@H](O)[C@H]2O)[C@H](O)[C@@H](CO)O[C@H]1O[C@@H]1C(C(=O)O)O[C@@H](O[C@H]2[C@H](O)[C@@H](CO)OC(O)[C@@H]2NC(C)=O)[C@H](O)[C@H]1O (stereo partly drawn),Potency,[1],inactive
same,Potency,[2],inactive
same,Potency,[3],inactive
same,"ratio activity, negative = inhibition",[4],1.9%
C[Se]CC[C@H](N)C(=O)O,Potency,[1],inactive
same,Potency,[2],inactive
same,Potency,[5],inactive
OCC1(CO)COC(C(Cl)(Cl)Cl)OC1,Potency,[1],inactive
same,Potency,[2],inactive
same,Potency,[5],inactive
NC(=O)Oc1ccc(Cc2ccccc2)cc1,Potency,[1],inactive
same,Potency,[2],inactive
same,Potency,[3],inactive
same,"ratio activity, negative = inhibition",[4],-0.76%
COc1ccc(C(=O)CCC(=O)O)c2ccccc12,Potency,[1],inactive
same,Potency,[2],inactive
same,Potency,[3],inactive
same,"ratio activity, negative = inhibition",[4],-1.03%
NC(=O)[C@H]1O[C@@H](O)[C@H](O)[C@@H](O)[C@@H]1O,Potency,[1],inactive
same,Potency,[2],inactive
same,Potency,[5],inactive
CCCCC(CC)COS(=O)(=O)O (stereo not drawn),Potency,[1],inactive
same,Potency,[2],inactive
same,Potency,[3],inactive
same,Potency,[5],inactive
same,activation,[6],-1.03%
same,activation,[7],-1.44%
same,max response,[8],-1.27%
CCCOC(=O)c1ccccc1O,Potency,[1],inactive
same,Potency,[2],inactive
same,Potency,[3],inactive
same,"ratio activity, negative = inhibition",[4],5.82%
C#C[C@]1(O)CC[C@@H]2[C@H]3CCC4=CC(=O)CC[C@H]4[C@H]3C(=C)C[C@@]21CC,Potency,[1],inactive
same,Potency,[2],inactive
same,"ratio activity, negative = inhibition",[4],-9.17% (active)
O=C(O)COc1ccc(CCNS(=O)(=O)c2ccccc2)s1,Potency,[1],inactive
same,Potency,[2],inactive
same,Potency,[5],inactive
same,"ratio activity, negative = inhibition",[4],-0.95%
C=CCCCCCCCCC(=O)OC,Potency,[1],inactive
same,Potency,[2],inactive
same,Potency,[5],inactive
same,"ratio activity, negative = inhibition",[4],-14.3%
Cc1ncc(C[n+]2csc(CCOP(=O)(O)O)c2C)c(N)n1,Potency,[1],inactive
same,Potency,[2],inactive
same,"ratio activity, negative = inhibition",[4],-8.96%
c1ccc2c(c1)Sc1ccccc1N2CCN1CCCC1,Potency,[1],15.8 µM (active)
same,Potency,[2],inactive
same,"ratio activity, negative = inhibition",[4],-1.68%
F[Si-2](F)(F)(F)(F)F,Potency,[1],inactive
same,Potency,[2],inactive
same,"ratio activity, negative = inhibition",[4],7.11%
CCCCCc1ccc(C)cc1O,Potency,[1],inactive
same,Potency,[2],inactive
same,Potency,[5],inactive
same,"ratio activity, negative = inhibition",[4],4.39%
CC(C)(Oc1ccc(C2CCCc3ccccc32)cc1)C(=O)O (stereo not drawn),Potency,[1],inactive
same,Potency,[2],inactive
same,Potency,[5],inactive
same,"ratio activity, negative = inhibition",[4],-0.979%
CCN(CC)CCCC(C)Nc1cc(/C=C/c2ccccc2Cl)nc2cc(Cl)ccc12 (stereo not drawn),Potency,[1],14.1 µM (active)
same,Potency,[2],inactive
same,"ratio activity, negative = inhibition",[4],-1.08%
COc1cc2c(cc1OC)[C@@H](Cc1cc(OC)c(OC)c(OC)c1)[N+](C)(CCCOC(=O)CC/C=C/CCC(=O)OCCC[N+]1(C)CCc3cc(OC)c(OC)cc3[C@H]1Cc1cc(OC)c(OC)c(OC)c1)CC2 (stereo partly drawn),Potency,[1],inactive
same,Potency,[2],inactive
same,Potency,[5],inactive
same,"ratio activity, negative = inhibition",[4],-5.32%
CC(=O)Oc1cccc(C(=O)O)c1OC(C)=O,Potency,[1],inactive
same,Potency,[2],inactive
same,"ratio activity, negative = inhibition",[4],10.8%
CC/C=C\C/C=C\C/C=C\C/C=C\C/C=C\CCCC(=O)O,Potency,[1],inactive
same,Potency,[2],inactive
same,Potency,[5],inactive
same,"ratio activity, negative = inhibition",[4],1.33%
C=CC[C@@H]1/C=C(\C)C[C@H](C)C[C@H](OC)[C@H]2O[C@@](O)(C(=O)C(=O)N3CCCC[C@H]3C(=O)O[C@H](/C(C)=C/[C@@H]3CC[C@@H](O)[C@H](OC)C3)[C@H](C)[C@@H](O)CC1=O)[C@H](C)C[C@@H]2OC,Potency,[1],inactive
same,Potency,[2],inactive
same,"ratio activity, negative = inhibition",[4],-24.4%
O=C1c2ccccc2C(=O)C1c1ccc(F)cc1,Potency,[1],inactive
same,Potency,[2],inactive
same,Potency,[5],inactive
same,"ratio activity, negative = inhibition",[4],2.55%
CC/C=C\C/C=C\C/C=C\C/C=C\C/C=C\C/C=C\CCC(=O)O,Potency,[1],inactive
same,Potency,[2],inactive
same,Potency,[5],inactive
same,"ratio activity, negative = inhibition",[4],0.57%
CCCc1nc(C(C)(C)O)c(C(=O)OCc2oc(=O)oc2C)n1Cc1ccc(-c2ccccc2-c2nn[nH]n2)cc1,Potency,[1],inactive
same,Potency,[2],inactive
same,Potency,[5],inactive
same,"ratio activity, negative = inhibition",[4],0.293%
CC(CN(C)C)CN1c2ccccc2Sc2ccc(C(F)(F)F)cc21 (stereo not drawn),Potency,[1],11.2 µM (active)
same,Potency,[2],inactive
same,"ratio activity, negative = inhibition",[4],-9.58%
CC(C)(COP(=O)(O)OP(=O)(O)OC[C@H]1O[C@@H](n2cnc3c(N)ncnc32)[C@H](O)[C@@H]1OP(=O)(O)O)C(O)C(=O)NCCC(=O)NCCS (stereo partly drawn),Potency,[1],inactive
same,Potency,[2],inactive
same,Potency,[5],inactive
same,"ratio activity, negative = inhibition",[4],1.27%
O=C1CCC(c2ccccc2)(C2CCN(Cc3ccccc3)CC2)C(=O)N1 (stereo not drawn),Potency,[1],14.1 µM (active)
same,Potency,[2],inactive
same,Potency,[5],inactive
same,"ratio activity, negative = inhibition",[4],1.84%
CC(C)O,Potency,[1],inactive
same,Potency,[2],inactive
same,Potency,[5],inactive
same,"ratio activity, negative = inhibition",[4],-7.58%
same,activation,[6],-0.863%
same,Potency,[9],inactive
same,Potency,[10],inactive
same,Potency,[11],inactive
same,Potency,[12],inactive
same,activation,[7],2.92%
same,max response,[8],-0.168%
same,Potency,[13],inactive
